{"source": "PubChem BioAssay (Tox21)", "note": "Calls of active or inactive are those of the source. Entries that show only a call come without a potency. Calls follow the shape of the dose curve; as a rule, active = well fitted cell-killing curve with a large enough effect in the repeat runs; inconclusive = weak or mixed curves, or effect the other way; inactive = flat fitted curve, though single readings scatter.", "data": [{"assay": "qHTS assay to identify small molecule HDAC inhibitors - cell viability counter screen (AID 1259365); also: nearly all actives have a fitted effect of over 50% in size", "conditions": "HCT-116 viability, CellTiter-Glo ATP luminescence, 2 h; series mostly up to 92.4 µM", "text": "U.S. Tox21 Program National Center for Advancing Translational Sciences [NCATS] NIH Chemical Genomics Center [NCGC] U.S. Environmental Protection Agency [EPA] National Institutes of Environmental Health Sciences [NIEHS] National Toxicology Program [NTP] U.S. Food and Drug Administration [FDA] Tox21 Assay Overview: Histone deacetylases (HDACs) are a group of epigenetic enzymes that regulate gene expression by histone deacetylation. HDACs are capable of introducing epigenetic modifications and such aberrations contribute to the onset and progression of several human diseases, thus making HDACs a popular therapeutic target. For identifying endogenous class I/II HDAC inhibitors a homogenous, luminogenic HDAC I/II cell based assay was used to measure the relative activity of class I and II HDACs from cells. Wild type HCT-116 cells were used to screen Tox21 compound libraries for identifying class I/II HDAC inhibitors.\nTox21 Assay Protocol Summary: HCT-116 cells were dispensed at 1,500 per well in 5uL of culture medium into white solid bottom 1536-well plates (Greiner Bio-One, Monroe, NC) using a Multidrop Combi (Thermo Scientific, Waltham, MA) dispenser. The assay plates were incubated at 37 C and 5% CO2 for an overnight, and then 23nL of compounds dissolved in DMSO and positive control were transferred using a Pintool station (Wako, San Diego, CA). The assay plates were incubated at 37C and 5% CO2 for 2hr. After compound treatment, 4uL of CellTiter-Glo reagent (Promega Corporation, Madison, WI) was added to each well of the assay plates using Flying Reagent Dispenser (FRD, Aurora Discovery, San Diego, CA) and incubated the assay plates at room temperature for 30min. The luminescence signal was quantified using a ViewLux plate reader (Perkin Elmer, Shelton, CT).", "values": [{"smiles": "CCCC[N+](CCCC)(CCCC)CCCC", "Potency": "inactive"}, {"smiles": "C[N+]1(CCC(C(N)=O)(c2ccccc2)c2ccccc2)CCCCC1", "Potency": "inactive"}, {"smiles": "O=C(NCNC(=O)NC1C(=O)NC(=O)N1CO)NC1C(=O)NC(=O)N1CO", "note": "(stereo not given)", "Potency": "inactive"}, {"smiles": "C[C@H]1O[C@H](OC2[C@@H](O)[C@@H](O)C(O)[C@H](O)[C@H]2O)[C@@H](N)C[C@@H]1N=C(N)C(=O)O", "note": "(stereo not given in full)", "Potency": "inactive"}, {"smiles": "CC1(C)CC(=O)CC(C)(C)N1[O]", "Potency": "inactive"}, {"smiles": "C=CC(=O)OCC", "Potency": "inactive"}, {"smiles": "C[CH2][Hg][S]c1ccccc1C(=O)O", "Potency": "inactive"}, {"smiles": "C=CC(C)(CCC=C(C)C)OC(=O)c1ccccc1N", "note": "(stereo not given)", "Potency": "inactive"}, {"smiles": "CCOP(=S)(S)OCC", "Potency": "inactive"}, {"smiles": "COc1cc(C[C@@H](C)N)c(OC)cc1Br", "Potency": "inactive"}, {"smiles": "Nc1c(Br)cc(Br)c2c1C(=O)c1ccccc1C2=O", "activity change, negative = cytotoxicity": "-8.35% [at 19 µM] (inactive)"}, {"smiles": "CCC1(C2=NCCN2)Cc2ccccc2O1", "note": "(stereo not given)", "Potency": "inactive"}, {"smiles": "O=C(O)c1ccc(=O)[nH]c1", "Potency": "inactive"}, {"smiles": "CCOC(C(=O)OCCN(C)C)(c1ccccc1)c1ccccc1", "Potency": "inactive"}, {"smiles": "O=C(Cl)OCCOCCOC(=O)Cl", "Potency": "inactive"}, {"smiles": "O=[N+]([O-])O[C@H]1CO[C@H]2[C@@H]1OC[C@H]2O[N+](=O)[O-]", "Potency": "inactive"}, {"smiles": "C[N+](C)(C)CCOC(=O)C(O)(c1ccccc1)c1ccccc1", "Potency": "inactive"}, {"smiles": "c1ccc2c(c1)sc1ccccc12", "Potency": "inactive"}, {"smiles": "O=C([O-])c1ccccn1.O=C([O-])c1ccccn1.O=C([O-])c1ccccn1.[Cr+3]", "Potency": "inactive"}, {"smiles": "CC(C)CCON=O", "Potency": "inactive"}, {"smiles": "CCCCCCCCn1sccc1=O", "Potency": "inactive"}, {"smiles": "C=C(C)C(=O)OCCCCOC(=O)C(=C)C", "Potency": "inactive"}, {"smiles": "O=S(=O)(c1ccccc1)c1ccccc1", "Potency": "inactive"}, {"smiles": "Cc1nc2ccccc2c(=O)n1-c1ccccc1Cl", "Potency": "inactive"}, {"smiles": "CN(C)C(=O)Nc1cccc(OC(=O)NC(C)(C)C)c1", "Potency": "inactive"}, {"smiles": "CCOC(=O)c1cncn1C(C)c1ccccc1", "note": "(stereo not given)", "Potency": "inactive"}, {"smiles": "CN(C1CCCCC1)C1CCCCC1", "Potency": "inactive"}, {"smiles": "CCCCCCCCCCCCN(C)C", "Potency": "inactive"}, {"smiles": "CC(C)(C)OOC(C)(C)CCC(C)(C)OOC(C)(C)C", "Potency": "inactive"}, {"smiles": "O=C1NC(=O)C(=O)C(=O)N1", "Potency": "inactive"}, {"smiles": "C=CC(=O)NC(C)(C)CC(C)=O", "Potency": "inactive"}, {"smiles": "C=CCN1C[C@H](C)N([C@H](c2ccc(C(=O)N(CC)CC)cc2)c2cccc(OC)c2)C[C@H]1C", "Potency": "inactive"}, {"smiles": "CCOP(=O)(SC(C)CC)N1CCSC1=O", "note": "(stereo not given)", "Potency": "inactive"}, {"smiles": "CCCCCl", "Potency": "inactive"}, {"smiles": "Clc1ccc(Cl)c(Cl)c1", "Potency": "inactive"}, {"smiles": "FC(F)OC(F)(F)C(F)Cl", "note": "(stereo not given)", "Potency": "inactive"}, {"smiles": "CCCN(CCC)c1c([N+](=O)[O-])cc(C(C)C)cc1[N+](=O)[O-]", "Potency": "inactive"}, {"smiles": "CC(=O)OC(c1ccccc1)C(Cl)(Cl)Cl", "note": "(stereo not given)", "Potency": "inactive"}, {"smiles": "CC[N+]1(CCOC(=O)C(O)(c2ccccc2)c2ccccc2)CCCCC1", "Potency": "inactive"}, {"smiles": "O=C(N[C@H]1CN2CCC1CC2)c1ccc2c(c1)OCCO2", "Potency": "inactive"}]}]}
